The values below come from the supplement of paper PMC10941209.

Unmarked numbers belong to inactive results.

This assay has as its system Toxoplasma gondii RH 2F1 tachyzoites (intracellular in HFF). Nature of the assay: parasite survival relative to DMSO control; higher = less antiparasitic activity, active = 20 or less. Particulars: 1 µM; 72 h. The method in brief: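 Compound at 1 μM was applied for 72 h at 37°C in 5% CO2 to HFF cells in 96-well plates (5 × 10^3 cells/well) that had been infected for 3 h in D2 medium with 5 × 10^3 Toxoplasma gondii RH-2F1 tachyzoites carrying β-galactosidase. The readout was absorbance at 570 nm, 30 min after CPRG addition. Survival is reported as a percentage of the signal from infected wells given DMSO, based on at least 2 biological replicates.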
As for `COc1cccc(N2CCN(C3=Nc4c(F)cccc4[C@H](CC(=O)O)N3c3cc(C(F)(F)F)ccc3OC)CC2)c1`, the parasite survival is 41.2%. To `N#C/C(=C1/SC[C@H](c2ccc(Cl)cc2Cl)S1)n1ccnc1` belongs 41.2%; to `CC(C)Nc1nc2cc(Cl)c(Cl)cc2n1[C@H]1O[C@@H](CO)[C@H](O)[C@@H]1O`, 72%; to `O=C(O)CCNC(=O)c1ccccc1`, 50.8%. `CCc1nc(N)nc(N)c1C#CCc1ccccc1`: the parasite survival was 5.77% (active). Take `COc1cc(Cc2cc(N)nc(N)n2)cc(OC)c1OC`: the parasite survival was 31%. For the molecule `CC(C)(C)c1cccc(-c2nc3cc(C(=N)N)ccc3[nH]2)c1O`, the parasite survival was 50.5%. The result for `Cc1ccc(NC(=O)c2ccc(CN3CCN(C)CC3)cc2)cc1Nc1nccc(-c2cccnc2)n1` reads 61%; that for `O=C(O)c1ccccc1Sc1ncnc2sc3c(c12)CCC3`, 44.2%. To `C=C[C@]1(C)C[C@@H](OC(=O)CS[C@@H]2C[C@H]3CC[C@@H](C2)N3C)[C@]2(C)[C@H](C)CC[C@]3(CCC(=O)[C@H]32)[C@@H](C)[C@@H]1O` belongs 18.1% (active); to `Cc1[nH]c2ccccc2c1CC(=O)N[C@@H](Cc1ccccc1)C(=O)N(C)c1ccccc1`, 83.1%; to `C[Si]1(C)CCN(Cc2cc(-c3ccc(Cl)cc3)n(-c3ccc(Cl)cc3)n2)CC1`, 13.7% (active). The result for `COc1ccc(SCC(=O)N2c3ccccc3Sc3ccccc32)cc1` reads 47.4%; that for `Cc1nc2ccc(Oc3ccccc3)cc2c2c1CCN2CCc1ccccc1`, 8.56% (active). As to `CC(C)(C)c1ccc(C(Cn2cccc(C(F)(F)F)c2=O)NC2Cc3ccccc3C2)cc1` (stereo not given), the parasite survival was 51.5%.

Turning to `CC(=O)Nc1cc(NS(=O)(=O)c2ccc(Cl)cc2)cc2c(Cl)[nH]nc12`, the parasite survival was 52%.

For `Nc1nc(NC2Cc3ccc(F)cc3C2)nc(N2CCCCC2)n1` (stereo not given), the parasite survival was 41.9%. The result for `CCOc1ccc(/C=N/NC(=O)C2CC2c2ccc(C(C)(C)C)cc2)cc1OCC` (stereo not given) reads 51.6%; that for `Nc1nc(=O)[nH]cc1F`, 51.9%; that for `O=C1NC(=S)N/C1=C\c1cc(Br)cc(Br)c1O`, 71.6%.

Take `NS(=O)(=O)c1ccc(NC(=O)NC(c2ccccc2)c2ccccc2)cc1`: the parasite survival is 32%. In the case of `NCC(=O)Nc1ccc(-n2nc(C(F)(F)F)cc2-c2ccc3c(ccc4ccccc43)c2)cc1`, the parasite survival was 13.7% (active). The result for `CC#C[C@]1(O)CC[C@H]2[C@@H]3CCC4=CC(=O)CCC4=C3[C@@H](c3ccc(N(C)C)cc3)C[C@@]21C` reads 45.7%; that for `Cc1onc(-c2ccccc2)c1-c1ccc(S(N)(=O)=O)cc1`, 74%; that for `C=CCN(C(=O)OCc1ccc([N+](=O)[O-])cc1)C1CCN(CC[C@](C)(CN(C)S(=O)(=O)c2ccccc2)c2ccccc2)CC1`, 35.5%.

`O=C1C=C(c2ccccc2)S(=O)(=O)c2ccccc21`: the parasite survival is 44.4%.

`COc1ccc(NS(=O)(=O)c2ccc(Cl)s2)cn1`: the parasite survival is 45.1%. As to `N=C(N)c1ccc(COc2ccc(Cl)cc2)cc1`, the parasite survival is 54.6%. Consider `C[C@H](Cn1cnc2c(N)ncnc21)OCP(=O)(O)O`, for which the parasite survival is 76.3%. To `OCCC#Cc1nc(-c2ccc(F)cc2)c(-c2ccncc2)n1CCCc1ccccc1` belongs 9.3% (active); to `CNc1nc(=O)[nH]cc1F`, 60.5%. To `OB1OCc2c1ccc(Cl)c2F` belongs 77.1%; to `Cc1ccc(C)c(OCCCCCCN2C[C@H](O)[C@@H](O)[C@H](O)[C@H]2CO)c1`, 62.8%. To `C[C@@]1(O)[C@H](O)[C@@H](CO)O[C@H]1n1ccc2c(N)ncnc21` belongs 58.6%.

Take `CC(=O)N1CCN(c2ccc(OCC3COC(Cn4ccnc4)(c4ccc(Cl)cc4Cl)O3)cc2)CC1` (stereo not given): the parasite survival is 58.4%.

With `C[C@H](c1cccc2ccccc12)N(C)Cc1ccccc1`, the parasite survival was 44.4%. For `O=c1cc(Nc2ccc3ccccc3c2)[nH]c(=O)[nH]1`, the parasite survival was 53.3%.

Turning to `Cc1ccc(NC(=O)c2cc(Cl)ccc2O)cc1`, the parasite survival is 42.3%. On to `O=C(O)c1sccc1S(=O)(=O)n1ccc2cc(Br)ccc21`, for which the parasite survival was 66.8%. As for `C[C@H]1CC[C@]2(NC1)O[C@H]1C[C@H]3[C@@H]4CC[C@H]5C[C@@H](O)CC[C@]5(C)[C@H]4CC[C@]3(C)[C@H]1[C@@H]2C`, the parasite survival was 41.1%.
